Laboratory results from PubChem BioAssay AID1619 (SRMLSC, 2009).
Among all 220,000 compounds or so, about 830 (0.38%) were called active.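 How the source made its calls: active means compound inhibiting the enzyme by more than half at any dose during confirmatory dose-response retesting; inconclusive means strong single-dose inhibitors picked by rank but not retested; inactive means the rest.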 Only a sample is shown. Results with a measured potency or affinity are listed apart.

Molecular target: Leucine aminopeptidase (Plasmodium falciparum (isolate 3D7)) (UniProt Q8IL11)
Experiment: P. falciparum M17LAP inhibitors, primary screen, biochemical, fluorogenic H-Leu-NHMec substrate, 1536-well (AID 1619);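 further: plate controls were full reaction with DMSO carrier for no effect and no enzyme background for full effect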
Details: recombinant M17LAP, H-Leu-NHMec fluorogenic kinetic assay; at 30 µM; stronger effect = higher value

Leucine aminopeptidase (Plasmodium falciparum (isolate 3D7)), sequence (Q8IL11 whole entry, looked up): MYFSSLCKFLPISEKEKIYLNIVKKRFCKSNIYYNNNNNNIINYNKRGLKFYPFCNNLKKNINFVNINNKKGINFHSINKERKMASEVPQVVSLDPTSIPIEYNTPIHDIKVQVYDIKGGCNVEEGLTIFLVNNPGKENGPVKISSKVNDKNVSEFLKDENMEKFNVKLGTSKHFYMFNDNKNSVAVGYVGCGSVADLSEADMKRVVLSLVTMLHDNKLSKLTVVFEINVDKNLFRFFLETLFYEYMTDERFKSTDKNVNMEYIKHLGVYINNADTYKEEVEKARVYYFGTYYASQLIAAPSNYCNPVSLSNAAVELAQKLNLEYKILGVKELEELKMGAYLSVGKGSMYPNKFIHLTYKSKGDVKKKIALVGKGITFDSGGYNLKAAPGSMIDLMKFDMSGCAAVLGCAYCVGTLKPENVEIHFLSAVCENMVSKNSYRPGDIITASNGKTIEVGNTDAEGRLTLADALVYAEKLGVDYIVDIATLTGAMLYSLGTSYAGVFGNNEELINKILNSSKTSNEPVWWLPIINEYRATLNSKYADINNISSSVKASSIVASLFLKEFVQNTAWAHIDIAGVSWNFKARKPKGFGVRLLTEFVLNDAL

inhibition, inactive:
O=C(NCC1CCCO1)c1csc(Nc2cccc3ccccc23)n1 (stereo not given) 4.77%
O=C(COc1cccc(NC(=O)c2ccco2)c1)c1ccccc1 -14.2%
O=C(NCCN1CCOCC1)c1ccc(NC(=O)C2COc3ccccc3O2)cc1 (stereo not given) 3.85%
CCOc1ccc(-n2c(COc3ccccc3)nnc2SCC(N)=O)cc1 -3.38%
Cc1nn(CC(=O)Nc2ccccc2)c(=O)c2ccccc12 20%
Cc1ccc(NC(=O)Cn2nc(C)c3ccccc3c2=O)cc1 23.3%
CCNC(=S)NNC(=O)c1csc2c1CCC(C)C2 (stereo not given) -1.92%
CC1=C(C)CC(C(=O)NNC(=O)c2csc(C)c2C)C(C(=O)O)C1 (stereo not given) 44.2%
CC(C)(C)C1CCc2c(C(=O)N/N=C/c3cccs3)csc2C1 (stereo not given) 1.12%
Cc1scc(C(=O)NNC(=O)CCC(=O)O)c1C 1.05%
CC1=C(C)CC(C(=O)NNC(=O)c2ccccc2)C(C(=O)O)C1 (stereo not given) 32.1%
CC(C)(C)C1CCc2c(C(=O)NNC(=O)/C=C/C(=O)O)csc2C1 (stereo not given) 43.8%
COCc1cc(C)nc(SCc2nc3ccccc3c(=O)[nH]2)c1C#N -5.07%
CCOC(=O)c1cc(-c2ccccc2)sc1NC(=O)C(C)N1C(=O)c2ccccc2C1=O (stereo not given) -1.18%
Nc1cc(-c2ccco2)no1 -0.59%
O=C1c2[nH]nc(-c3ccccc3O)c2C(c2ccccc2F)N1Cc1ccco1 (stereo not given) 16%
O=C(C(c1ccccc1)c1ccccc1)N1CCN(c2ccccn2)CC1 4.89%
CC(=O)c1nc(N2C(=O)C3CC=C(C)CC3C2=O)sc1C (stereo not given) 7.37%
COc1ccc2sc(N3C(=O)CC(Cc4cccc(C)c4)C3=O)nc2c1 (stereo not given) 29.4%
CCOC(=O)/C(=C\c1ccc([N+](=O)[O-])o1)NC(=O)c1ccccc1 -88.3%
O=C(Cc1cn(Cc2cccc(Cl)c2)c2ccccc12)N1CCCCCC1 -20.4%
O=c1c2c3c(sc2nc2sc(CN4CCCCC4)cn12)CCCC3 -6.38%
N#Cc1c(NC(=O)CCC(=O)O)sc2c1CCCCC2 34.4%
CC(=O)Nc1sc2c(c1C#N)CCCCC2 -1.44%
N#Cc1c(NC(=O)c2ccccc2)sc2c1CCCCC2 21.1%
N#Cc1c(NC(=O)C2CC2)sc2c1CCCCC2 28.1%
CC1CCc2c(sc(NC(=O)c3ccccc3C(=O)O)c2C#N)C1 (stereo not given) 1.93%
CC1CCc2sc(NC(=S)NC(=O)c3ccccc3)c(C#N)c2C1 (stereo not given) -12%
N#Cc1c(NC(=O)C2CCCO2)sc2c1CCCCC2 (stereo not given) -2.74%
N#Cc1c(NC(=O)C2CCCO2)sc2c1CCCCCC2 (stereo not given) 13.1%
O=C(Nc1ccccc1NS(=O)(=O)c1ccc(F)cc1)C1CCC1 6.59%
COc1ccc(-c2cn(-c3ccc(SC(F)F)cc3)c3[n+]2CCC3)cc1OC -11.9%
O=C(CCN1C(=O)c2ccccc2C1=O)Nc1cccnc1 11.6%
N#Cc1c(-c2ccccc2)ccnc1N1CCOCC1 0.41%
CCCCC(=O)NC(c1ccc(OC)c(OC)c1)c1c(O)ccc2ccccc12 (stereo not given) 5.73%
C=CCNC(=S)Nc1cccc(N)c1 2.22%
Cc1cccc(NC(=O)Cn2nc([N+](=O)[O-])c(Br)c2C)n1 -0.63%
CCCn1c(/N=C/c2c[nH]c3ccccc23)nc2ccccc21 0.08%
CN(CCC#N)C(=O)COC(=O)/C=C/c1ccc2c(c1)OCO2 2.65%
COc1ccc(C2=CC3=C(Br)C(=O)C(C)(OC(=O)C4CCCC4)C(=O)C3=CO2)cc1 (stereo not given) 22.1%
CC(=O)Nc1sc2c(c1C#N)CCCC2 -9.07%
CC1(C)Cc2c(sc(NC(=O)Cc3ccccc3)c2C#N)CO1 20.3%
CC(=O)Nc1sc2c(c1C#N)CCC2 -2.63%
Cc1sc(NC(=O)C2CCCC2)c(C#N)c1C 3.61%
CCOC(=O)c1c(NC(=O)C2CC(Cl)=CCC2C(=O)O)sc2c1CC(C)(C)OC2 (stereo not given) 42.4%
Cc1sc(NC(=O)C2CCCO2)c(C#N)c1C (stereo not given) 5.77%
Cn1nnnc1SCC(=O)Nc1cccc(S(=O)(=O)N2CCCC2)c1 -2.95%
O=C(Nc1nnc(SCc2ccccc2F)s1)c1ccco1 8.78%
Cc1ccc(NC(=O)Nc2cccc(Cl)c2)c(C(=O)O)c1 -7.94%
CCOC(=O)c1ccccc1NC(=O)CN1C(=O)c2ccccc2S1(=O)=O -15.2%
COc1ccc(C)cc1NC(=O)CN1C(=O)c2ccccc2S1(=O)=O 11.2%
CCC(C)NC(=O)c1ccccc1NC(=O)CN1C(=O)c2ccccc2S1(=O)=O (stereo not given) -2.81%
COc1ccc(OC)c(NC(=O)CN2C(=O)c3ccccc3S2(=O)=O)c1 23.2%
C/C(=N\NC(=O)c1cccc(S(=O)(=O)N2CCCC2)c1)c1cccs1 0.78%
O=C(CN1CCN(c2ncc(C(F)(F)F)cc2Cl)CC1)NC(=O)NCc1ccccc1 -3.07%
Cn1c2c(c(=O)n3ncnc13)CCCC2 -2.57%
Cc1ccc(OCCCC(=O)Nc2ccc(Br)cc2)cc1 -1.62%
CCOc1ccc(NC(=O)CSc2nnc(CCNC(=O)c3ccc(OC)cc3)n2C)cc1 23.6%
O=C(O)Cn1nnnc1SCC(=O)Nc1ccccc1F 18.7%
O=C(COC(=O)c1cccnc1)Nc1ccccc1 2.57%
CCn1c(CCNC(=O)c2ccc(OC)cc2)nnc1SCC(=O)Nc1ccccc1F 1.93%
O=C(O)CCC(=O)Nc1ccc(OCC(=O)O)cc1 -3.01%
CCn1nnnc1SCC(=O)Nc1ccc(OC)cc1 3.82%
Cc1ccc(NC(=O)COC(=O)c2cccnc2)cc1 25.2%
Cc1ccccc1NC(=O)NCc1ccc2c(c1)OCO2 5.21%
O=C(c1cnsn1)N1CCN(c2ccccn2)CC1 -4.02%
Cc1nc(C(=O)O)nn1-c1ccc([N+](=O)[O-])cc1 0.22%
COc1cccc([C@@H]2Oc3ccc(OC)cc3C(=O)[C@H]2OC(=O)N[C@H](C)C2CCCCC2)c1 -23.2%
O=[N+]([O-])c1ccc2c(c1)/C(=N\O)c1ccccc1-2 2.49%
CN1CCN(c2ccc(C(CC(N)=O)NC(=O)Cc3ccc(Br)cc3)cc2[N+](=O)[O-])CC1 (stereo not given) 5.26%
O=C(N/N=C\c1ccc2c(c1)OCO2)c1ccco1 26.4%
CCCc1nnc(SCC(=O)Nc2ccc(OCC)cc2)n1N 30.4%
CCCCOc1ccc(CC(=O)NCC(=O)O)cc1 4.31%
O=C(CSCCO)Nc1ccc(C2CCCCC2)cc1 6.11%
CCOc1ccc(NC(=O)CCC(=O)O)cc1 18%
CCn1nnnc1SCC(=O)Nc1ccc(OCc2ccccc2)cc1 4.99%
CCOc1ccc(OCC)c(NC(=O)CSCC(=O)O)c1 2.8%
CCCCOc1ccc(C(=O)O)cc1 23.4%
Nn1cnnc1SCC(=O)Nc1ccc(C2CCCCC2)cc1 -2.76%
O=C(Nc1nc2ccsc2c(=O)s1)c1ccco1 2.03%
COc1cc(/C=N/NC(=O)c2ccccc2Cl)ccc1Oc1ccc([N+](=O)[O-])cn1 3.71%
COC(=O)c1ccccc1NC(=O)c1ccccc1N(C)S(=O)(=O)c1ccccc1 -2.99%
CCN(C(=O)CCc1nc(-c2ccc(OC)cc2)no1)c1cc(OC)ccc1OC -5.65%
Cc1ccc(S(=O)(=O)N(C)CC(=O)OCC(=O)NC(c2ccccc2)c2ccccc2)cc1 11.4%
Cc1ccc(-c2ccc(/C=N/NC(=O)c3ccccc3O)o2)cc1 3.44%
COc1ccc(C(=O)Nc2nc3cc4c(cc3s2)OCCO4)c(OC)c1 -6.2%
Cc1ccc(NC(=O)NCc2ccccn2)cc1 5.76%
O=C(Cc1cccs1)NNC(=S)NC(=O)c1ccc(F)c(F)c1 7.14%
COc1ccc(C(=O)NC(=S)NNC(=O)Cc2cccs2)cc1 41.2%
CC(C)(C)c1cc(CCC(=O)NNC(=O)c2ccco2)cc(C(C)(C)C)c1O -5.01%
CC(=O)NC(=S)NNC(=O)CCc1ccccc1 21.3%
Cc1ccc(C(=O)NNC(=S)NC(=O)COc2ccccc2)cc1 16.5%
COc1ccc(C(=O)NC(=S)NNC(=O)COc2ccccc2)cc1 1.34%
O=C(CCc1ccccc1)NNC(=S)NC(=O)c1ccc(Cl)cc1 92.7%
CC(C)(C)c1cc(CCC(=O)NN)cc(C(C)(C)C)c1O -14%
CCOC(=O)N1CCC(N2C(=O)c3ccccc3C2Nc2ccc(S(=O)(=O)N3CCOCC3)cc2)CC1 (stereo not given) 2.69%
Cc1cccc(NC(=O)CCCn2cc([N+](=O)[O-])cn2)n1 -2.41%
COc1ccc(OC)c(NC(=O)CSCC(=O)O)c1 6.02%
Cc1cc(C(=O)CCC(=O)N2CCN(S(=O)(=O)c3cccs3)CC2)c(C)s1 0.37%
CN1C[C@@H]2C[C@@H](c3cccn3-c3nccs3)N3CCC[C@@]23C1=O -0.22%
